This is part of a sample that, as a whole, favours compounds with a hit. Of some 79,000 tested, about 15% had one in any assay. Calls of active or inactive are those of the source. No stated cut-off is given here; in the data, active means growth inhibition above about 70%; inactive means the rest.
Legend:
[1] = NCI Yeast Anticancer Drug Screen. Data for the rad52 strain (AID 147);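 further: 0% = growth of vehicle-treated control cultures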; conditions: S. cerevisiae rad52 mutant growth inhibition, stronger effect = higher value
Summary of the method: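 Growth of repair-deficient yeast cells was compared between compound-treated and vehicle-treated cultures to give percent inhibition.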

[2] = NCI Yeast Anticancer Drug Screen. Data for the wt1 strain (AID 149);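 further: 0% = growth of vehicle-treated wt1 cultures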; conditions: S. cerevisiae wt1 strain (SPY 50644) growth inhibition, stronger effect = higher value
Summary of the method: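 Measured: growth of wt1 yeast under compound versus vehicle treatment, reported as inhibition.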

[3] = NCI Yeast Anticancer Drug Screen. Data for the rad50EPP+ strain (AID 151);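 further: 0% = growth of vehicle-treated control cultures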; conditions: S. cerevisiae rad50 mutant strain, stronger effect = higher value
Summary of the method: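 Measured: growth inhibition of rad50EPP+ yeast. Reference: vehicle-treated controls. Screen uses strains with defined genetic alterations in DNA damage repair or cell cycle control.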

[4] = NCI Yeast Anticancer Drug Screen. Data for the mgt1 strain (AID 153); conditions: S. cerevisiae mgt1 mutant growth inhibition, stronger effect = higher value
Summary of the method: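 Compounds were applied to mgt1 mutant yeast, and growth was then compared against vehicle-treated control cultures to give percent inhibition.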

[5] = NCI Yeast Anticancer Drug Screen. Data for the rad50 strain (AID 155);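 further: 0% = growth of vehicle-only cultures of the same strain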; conditions: S. cerevisiae rad50 strain growth inhibition, stronger effect = higher value
Summary of the method: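 Growth of the mutant yeast was measured after compound exposure and referenced to vehicle-treated cultures.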

[6] = NCI Yeast Anticancer Drug Screen. Data for the mec2-1 strain (AID 157); conditions: S. cerevisiae mec2-1 strain, stronger effect = higher value
Summary of the method: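 Compounds were applied to mec2-1 yeast cells. Their growth was then compared with that of vehicle-treated cultures to give growth inhibition.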

[7] = NCI Yeast Anticancer Drug Screen. Data for the rad14 strain (AID 159);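 further: 0% = growth of vehicle-treated control cultures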; conditions: S. cerevisiae rad14 strain growth inhibition, stronger effect = higher value
Summary of the method: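 Here, inhibition of yeast growth was measured after compound exposure, using a strain with a genetic defect in DNA damage repair and vehicle-treated cultures as the reference.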

[8] = NCI Yeast Anticancer Drug Screen. Data for the sgs1 mgt1 strain (AID 161);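 further: 0% = growth of cultures given vehicle only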; conditions: S. cerevisiae sgs1 mgt1 strain, stronger effect = higher value
Summary of the method: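 Growth of a repair-deficient yeast mutant was monitored after compound treatment and expressed as inhibition relative to vehicle-treated cultures.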

[9] = NCI Yeast Anticancer Drug Screen. Data for the CLN2oe strain (AID 163);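 further: 0% = growth of vehicle-only control cultures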; conditions: S. cerevisiae CLN2oe strain, stronger effect = higher value
Summary of the method: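 Cells of an engineered yeast line with disturbed cell-cycle regulation are treated with compound. Inhibition of growth is then calculated relative to the vehicle-treated reference.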

[10] = NCI Yeast Anticancer Drug Screen. Data for the cln2 rad14 strain (AID 165);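 further: 0% = growth equal to vehicle treated cultures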; conditions: S. cerevisiae cln2 rad14 strain, stronger effect = higher value
Summary of the method: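 Strain: cln2 rad14 yeast, altered in cell cycle control and DNA damage repair. Read-out: growth inhibition vs vehicle.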

[11] = NCI Yeast Anticancer Drug Screen. Data for the bub3 strain (AID 167); conditions: S. cerevisiae bub3 mutant strain, stronger effect = higher value
Summary of the method: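 Whole-cell yeast assay. The mutant strain was incubated with compounds, and growth inhibition was determined by comparison with vehicle-treated cells.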

[12] = NCI Yeast Anticancer Drug Screen. Data for the wt2 strain (AID 169);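 further: 0% = growth of vehicle-treated yeast cultures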; conditions: S. cerevisiae wt2 strain growth inhibition, stronger effect = higher value
Summary of the method: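 Growth of compound-treated yeast is measured and expressed as inhibition relative to vehicle-only controls.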

[13] = NCI Yeast Anticancer Drug Screen. Data for the mlh1 strain (AID 171);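 further: 0% = growth of vehicle-treated control cultures of the same strain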; conditions: S. cerevisiae mlh1 strain growth inhibition, stronger effect = higher value
Summary of the method: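 Test agents were incubated with yeast bearing a defined DNA damage repair or cell cycle control alteration; values are growth inhibition normalised to vehicle-treated cultures.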

[14] = NCI Yeast Anticancer Drug Screen. Data for the sgs1 strain (AID 173);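 further: 0% = growth of vehicle-only control cultures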; conditions: S. cerevisiae sgs1 mutant, stronger effect = higher value
Summary of the method: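 Strain with an altered DNA repair or cell cycle pathway exposed to compound. Growth then measured. Value = inhibition versus vehicle control.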

[15] = NCI Yeast Anticancer Drug Screen. Data for the mlh1 rad18 strain (AID 175); conditions: S. cerevisiae mlh1 rad18 strain growth inhibition, stronger effect = higher value
Summary of the method: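 A repair-deficient yeast strain is exposed to test compound, and growth is scored relative to vehicle-treated controls.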

[16] = NCI Yeast Anticancer Drug Screen. Data for the rad18 strain (AID 177); conditions: S. cerevisiae rad18 mutant growth inhibition, stronger effect = higher value
Summary of the method: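 DNA-repair-defective yeast; compound treatment; growth inhibition scored against vehicle.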

[17] = at 5.0 µM (retest, dose inferred, filed as 0.5)
[18] = at 50.0 µM (retest, dose inferred, filed as 5.0)

Measured: growth inhibition

Cc1ccc(S/C(=C\C(=O)O)c2ccccc2)cc1
inactive: [1]; at 1.2 µM 2% | [1]; at 3.7 µM 7% | [1]; at 11.0 µM 12% | [1]; at 33.0 µM 28% | [1]; at 100.0 µM 46% | [2]; at 1.2 µM -6% | [2]; at 3.7 µM -7% | [2]; at 11.0 µM -8% | [2]; at 33.0 µM -2% | [2]; at 100.0 µM 10% | [3]; at 1.2 µM -6% | [3]; at 3.7 µM 2% | [3]; at 11.0 µM 15% | [3]; at 33.0 µM 25% | [3]; at 100.0 µM 52% | [4]; at 1.2 µM -4% | [4]; at 3.7 µM -5% | [4]; at 11.0 µM -3% | [4]; at 33.0 µM 4% | [4]; at 100.0 µM 32% | [5]; at 1.2 µM 2% | [5]; at 3.7 µM 4% | [5]; [17] -16% | [5]; at 11.0 µM 13% | [5]; at 33.0 µM 30% | [5]; [18] 47% | [5]; at 50.0 µM 41.9% | [5]; at 100.0 µM 52% | [6]; at 1.2 µM -6% | [6]; at 3.7 µM -3% | [6]; [17] -15% | [6]; at 11.0 µM -4% | [6]; at 33.0 µM 8% | [6]; [18] -1% | [6]; at 50.0 µM 28.9% | [6]; at 100.0 µM 25% | [7]; at 1.2 µM -1% | [7]; at 3.7 µM 3% | [7]; at 11.0 µM 7% | [7]; at 33.0 µM 17% | [7]; at 100.0 µM 34% | [8]; [17] -12% | [8]; [18] 52% | [8]; at 50.0 µM 64.8% | [9]; at 1.2 µM 1% | [9]; at 3.7 µM -2% | [9]; at 11.0 µM 5% | [9]; at 33.0 µM 16% | [9]; at 100.0 µM 35% | [10]; [17] -6% | [10]; [18] 29% | [10]; at 50.0 µM 47.5% | [11]; at 1.2 µM -4% | [11]; at 3.7 µM -4% | [11]; [17] -2% | [11]; at 11.0 µM -4% | [11]; at 33.0 µM 6% | [11]; [18] 66% | [11]; at 50.0 µM 39.5% | [11]; at 100.0 µM 19% | [12]; at 1.2 µM -10% | [12]; at 3.7 µM -11% | [12]; at 11.0 µM -7% | [12]; at 33.0 µM -3% | [12]; at 100.0 µM 11% | [13]; at 1.2 µM -6% | [13]; at 3.7 µM 0% | [13]; at 11.0 µM 6% | [13]; at 33.0 µM 20% | [13]; at 100.0 µM 38% | [14]; at 1.2 µM 4% | [14]; at 3.7 µM -4% | [14]; at 11.0 µM 12% | [14]; at 33.0 µM 25% | [14]; at 100.0 µM 50% | [15]; [17] -29% | [15]; at 50.0 µM 38% | [16]; at 1.2 µM -4% | [16]; at 3.7 µM 4% | [16]; at 11.0 µM 7% | [16]; at 33.0 µM 20% | [16]; at 100.0 µM 50%
active: [15]; [18] 72%

Cc1cc2cc3cc(C)c(N)cc3nc2cc1N
inactive: [1]; at 1.2 µM -6% | [1]; at 3.7 µM -1% | [1]; at 11.0 µM -7% | [2]; at 1.2 µM -18% | [2]; at 3.7 µM -8% | [2]; at 11.0 µM -6% | [2]; at 33.0 µM 56% | [3]; at 1.2 µM -10% | [3]; at 3.7 µM 20% | [3]; at 11.0 µM 37% | [4]; at 1.2 µM -61% | [4]; at 3.7 µM -60% | [4]; at 11.0 µM -28% | [4]; at 33.0 µM 68% | [5]; at 1.2 µM -9% | [5]; at 3.7 µM -18% | [5]; at 11.0 µM 27% | [6]; at 1.2 µM -18% | [6]; at 3.7 µM -5% | [6]; at 11.0 µM 13% | [7]; at 1.2 µM -7% | [7]; at 3.7 µM -23% | [7]; at 11.0 µM 5% | [8]; [17] 16% | [9]; at 1.2 µM -1% | [9]; at 3.7 µM 8% | [9]; at 11.0 µM 17% | [9]; at 33.0 µM 46% | [10]; [17] 34% | [10]; at 50.0 µM 46.8% | [11]; at 1.2 µM -20% | [11]; at 3.7 µM -5% | [11]; [17] 23% | [11]; at 11.0 µM 8% | [11]; at 33.0 µM 69% | [12]; at 1.2 µM -7% | [12]; at 3.7 µM -12% | [12]; at 11.0 µM 2% | [12]; at 33.0 µM 56% | [13]; at 1.2 µM -10% | [13]; at 3.7 µM 3% | [13]; at 11.0 µM 24% | [14]; at 1.2 µM -43% | [14]; at 3.7 µM -21% | [14]; at 11.0 µM 0% | [14]; at 33.0 µM 66% | [16]; at 1.2 µM -37% | [16]; at 3.7 µM -25% | [16]; at 11.0 µM -11% | [16]; at 33.0 µM 67%
active: [1]; at 33.0 µM 77% | [1]; at 100.0 µM 96% | [2]; at 100.0 µM 89% | [3]; at 33.0 µM 71% | [3]; at 100.0 µM 84% | [4]; at 100.0 µM 94% | [5]; [17] 94% | [5]; at 33.0 µM 86% | [5]; [18] 99% | [5]; at 50.0 µM 81.8% | [5]; at 100.0 µM 96% | [6]; [17] 78% | [6]; at 33.0 µM 82% | [6]; [18] 98% | [6]; at 50.0 µM 75.5% | [6]; at 100.0 µM 97% | [7]; at 33.0 µM 70% | [7]; at 100.0 µM 92% | [8]; [18] 98% | [8]; at 50.0 µM 85.2% | [9]; at 100.0 µM 83% | [10]; [18] 98% | [11]; [18] 96% | [11]; at 50.0 µM 77.8% | [11]; at 100.0 µM 92% | [12]; at 100.0 µM 94% | [13]; at 33.0 µM 79% | [13]; at 100.0 µM 95% | [14]; at 100.0 µM 91% | [15]; [17] 94% | [15]; [18] 99% | [15]; at 50.0 µM 81.8% | [16]; at 100.0 µM 92%

Source: PubChem BioAssay (NCI)
